Laboratory results from the supplement of paper PMC10849652.
About 7,900 targets were measured; listed, in parts, are those with a hit and a random draw of the rest. About 0.6% of all pairs of compound and target were hits. Unmarked numbers belong to inactive results.

Legend:
Assay in all cases: log2 fold change, soluble protein after heating vs DMSO (PISA); higher = thermal stabilisation; K562 cells, 10 uM, 30 min; active = over 0.2 and 3.5 SD of the protein, either way, in both replicates (recomputed)
erlotinib = compound: C#Cc1cccc(Nc2ncnc3cc(OCCOC)c(OCCOC)cc23)c1 [erlotinib]
How it was run: (§1)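 K562 cells at 2×10^6 cells/mL were given 10 μM compound for 30 min. Aliquots then went through 3 min of heating across 48°C-58°C, were pooled, and were extracted in PBS with 0.5% NP-40 at 4°C, and the supernatant after 21,000xg for 90 min was quantified by TMTpro 16plex LC-MS/MS with channel sums equalised. Thermal stability relative to control samples, from duplicates, is given as log2 fold change.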

[1] = compound: C/C(=N\NC(=O)C1=CC(=CC=C1)S(=O)(=O)N2CCOCC2)/C3=C(C=CC(=C3)Cl)O
How it was run: as §1

[2] = compound: C1=CC(=C(C=C1Cl)C2=NC3=NC=CN=C3C(=N2)NC4=CC=NC=C4)F
How it was run: as §1

[3] = compound: C1=CC(=CC=C1C2=NC3=C(N2)C=C(C=C3)C(=O)N)OC4=CC=C(C=C4)Cl
How it was run: as §1

[4] = compound: C1=CC2=C(C=CC(=C2)/C=C\3/C(=O)NC(=NCC4=CC=CS4)S3)N=C1
How it was run: as §1

[5] = compound: C1=CC2=NC=CN=C2C=C1/C=C/3\C(=O)NC(=O)S3
How it was run: as §1

[6] = compound: C1=CC=C(C=C1)C2=NC(=C(N2)C3=CC=NC=C3)C4=CC(=C(C=C4)Cl)O
How it was run: as §1

[7] = compound: C1=CC=C2C(=C1)C3=NNC4=CC=CC(=C43)C2=O
How it was run: as §1

[8] = compound: C1CCN(C1)C(=O)NC2=CC=CC(=C2)NC3=NC=C(C(=N3)NCCC4=CN=CN4)Br
How it was run: as §1

[9] = compound: C1CN(CCC1(CC2=CC=C(C=C2)Cl)N)C3=NC=NC4=C3C=CN4
How it was run: as §1

Sequence of UniProt P11586 (P11586 whole entry, looked up): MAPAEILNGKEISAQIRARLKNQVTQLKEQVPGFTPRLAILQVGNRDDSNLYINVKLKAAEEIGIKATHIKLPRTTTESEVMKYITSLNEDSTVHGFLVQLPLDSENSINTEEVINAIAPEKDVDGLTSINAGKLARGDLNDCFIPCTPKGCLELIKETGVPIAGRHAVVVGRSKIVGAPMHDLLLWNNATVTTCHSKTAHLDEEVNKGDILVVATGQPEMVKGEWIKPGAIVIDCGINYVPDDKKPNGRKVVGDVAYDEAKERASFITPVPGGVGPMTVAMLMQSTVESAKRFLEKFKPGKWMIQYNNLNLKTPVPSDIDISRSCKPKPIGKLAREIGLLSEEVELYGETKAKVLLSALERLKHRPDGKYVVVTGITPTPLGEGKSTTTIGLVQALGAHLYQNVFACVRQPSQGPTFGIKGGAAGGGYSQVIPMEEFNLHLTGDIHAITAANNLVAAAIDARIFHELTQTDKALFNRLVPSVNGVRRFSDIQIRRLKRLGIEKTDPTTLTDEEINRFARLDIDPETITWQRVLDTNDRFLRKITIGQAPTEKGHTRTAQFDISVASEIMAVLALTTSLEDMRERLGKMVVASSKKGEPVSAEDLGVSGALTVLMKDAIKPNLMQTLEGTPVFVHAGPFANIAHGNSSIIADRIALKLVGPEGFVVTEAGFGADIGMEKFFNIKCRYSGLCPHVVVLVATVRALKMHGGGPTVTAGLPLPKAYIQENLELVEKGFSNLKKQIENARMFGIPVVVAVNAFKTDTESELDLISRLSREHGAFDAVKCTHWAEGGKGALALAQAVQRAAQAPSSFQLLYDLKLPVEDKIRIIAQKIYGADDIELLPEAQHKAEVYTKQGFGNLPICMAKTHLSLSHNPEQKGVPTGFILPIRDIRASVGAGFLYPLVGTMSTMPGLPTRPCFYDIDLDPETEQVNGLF
Sequence of UniProt P52948 (P52948 whole entry, looked up): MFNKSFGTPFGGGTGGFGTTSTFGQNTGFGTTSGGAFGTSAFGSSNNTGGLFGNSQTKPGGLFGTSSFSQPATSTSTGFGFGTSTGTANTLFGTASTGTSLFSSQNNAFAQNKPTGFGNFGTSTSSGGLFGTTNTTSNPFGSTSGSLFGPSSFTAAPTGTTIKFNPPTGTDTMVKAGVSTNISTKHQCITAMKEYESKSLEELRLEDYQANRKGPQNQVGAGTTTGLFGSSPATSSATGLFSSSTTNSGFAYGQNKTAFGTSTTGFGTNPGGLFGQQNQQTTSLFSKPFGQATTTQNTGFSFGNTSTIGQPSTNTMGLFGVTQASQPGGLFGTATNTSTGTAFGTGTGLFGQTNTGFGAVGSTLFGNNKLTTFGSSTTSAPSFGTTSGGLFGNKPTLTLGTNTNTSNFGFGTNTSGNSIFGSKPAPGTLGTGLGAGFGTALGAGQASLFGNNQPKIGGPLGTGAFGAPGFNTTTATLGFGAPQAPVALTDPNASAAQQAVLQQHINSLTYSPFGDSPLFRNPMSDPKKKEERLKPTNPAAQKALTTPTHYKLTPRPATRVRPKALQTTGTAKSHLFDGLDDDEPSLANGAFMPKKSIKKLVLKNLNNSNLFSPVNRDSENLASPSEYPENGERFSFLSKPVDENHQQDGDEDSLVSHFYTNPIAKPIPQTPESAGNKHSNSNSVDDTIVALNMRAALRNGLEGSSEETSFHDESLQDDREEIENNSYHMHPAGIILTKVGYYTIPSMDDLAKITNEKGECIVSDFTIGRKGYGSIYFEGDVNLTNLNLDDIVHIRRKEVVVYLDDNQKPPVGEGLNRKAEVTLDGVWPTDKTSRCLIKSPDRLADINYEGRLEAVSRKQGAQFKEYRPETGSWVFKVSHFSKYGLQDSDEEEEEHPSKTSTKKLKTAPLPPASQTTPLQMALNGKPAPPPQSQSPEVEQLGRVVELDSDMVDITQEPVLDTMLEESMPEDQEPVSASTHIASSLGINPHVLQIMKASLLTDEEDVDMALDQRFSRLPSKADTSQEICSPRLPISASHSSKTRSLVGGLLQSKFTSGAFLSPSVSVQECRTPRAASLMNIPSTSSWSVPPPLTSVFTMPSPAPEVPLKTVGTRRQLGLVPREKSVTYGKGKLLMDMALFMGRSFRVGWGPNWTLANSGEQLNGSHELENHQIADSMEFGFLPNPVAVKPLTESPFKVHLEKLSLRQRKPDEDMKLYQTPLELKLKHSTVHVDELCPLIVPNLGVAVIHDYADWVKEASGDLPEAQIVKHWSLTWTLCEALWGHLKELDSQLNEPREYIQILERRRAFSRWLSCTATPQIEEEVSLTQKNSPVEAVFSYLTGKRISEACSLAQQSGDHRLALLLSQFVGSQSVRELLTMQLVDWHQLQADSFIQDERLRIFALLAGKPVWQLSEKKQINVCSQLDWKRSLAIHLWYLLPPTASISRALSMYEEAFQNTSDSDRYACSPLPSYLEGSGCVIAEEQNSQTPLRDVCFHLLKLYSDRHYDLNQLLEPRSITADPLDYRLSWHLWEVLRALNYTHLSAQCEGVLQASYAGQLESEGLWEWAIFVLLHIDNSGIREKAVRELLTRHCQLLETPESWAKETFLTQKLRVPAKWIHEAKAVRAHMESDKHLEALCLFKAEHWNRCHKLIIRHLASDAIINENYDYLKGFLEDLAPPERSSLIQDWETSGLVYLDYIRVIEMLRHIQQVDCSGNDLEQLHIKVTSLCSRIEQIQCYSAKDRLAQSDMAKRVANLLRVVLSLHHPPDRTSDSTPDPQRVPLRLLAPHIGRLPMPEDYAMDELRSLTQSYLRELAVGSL
Sequence of UniProt Q8WX92 (Q8WX92 whole entry, looked up): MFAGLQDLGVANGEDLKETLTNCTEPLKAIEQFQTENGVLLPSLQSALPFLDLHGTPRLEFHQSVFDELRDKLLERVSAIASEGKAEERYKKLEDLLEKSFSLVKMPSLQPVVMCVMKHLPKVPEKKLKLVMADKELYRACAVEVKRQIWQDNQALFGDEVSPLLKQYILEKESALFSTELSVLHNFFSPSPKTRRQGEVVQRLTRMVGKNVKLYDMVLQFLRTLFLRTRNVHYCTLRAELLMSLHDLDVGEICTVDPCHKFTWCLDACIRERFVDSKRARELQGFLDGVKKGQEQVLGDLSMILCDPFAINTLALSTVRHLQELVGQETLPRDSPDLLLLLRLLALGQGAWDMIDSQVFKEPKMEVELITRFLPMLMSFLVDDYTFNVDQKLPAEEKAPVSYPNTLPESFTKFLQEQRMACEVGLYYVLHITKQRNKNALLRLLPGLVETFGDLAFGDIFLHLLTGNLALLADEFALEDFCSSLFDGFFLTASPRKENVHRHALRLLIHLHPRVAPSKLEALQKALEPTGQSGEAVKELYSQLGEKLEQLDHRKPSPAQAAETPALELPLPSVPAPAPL
Sequence of UniProt Q9H1E3 (Q9H1E3 whole entry, looked up): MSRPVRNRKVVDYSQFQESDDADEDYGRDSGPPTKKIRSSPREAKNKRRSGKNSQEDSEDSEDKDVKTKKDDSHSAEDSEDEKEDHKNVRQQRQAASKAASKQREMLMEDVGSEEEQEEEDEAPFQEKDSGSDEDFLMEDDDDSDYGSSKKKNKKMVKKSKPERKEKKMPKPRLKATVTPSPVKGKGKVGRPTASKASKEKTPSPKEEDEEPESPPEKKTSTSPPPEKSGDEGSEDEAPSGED
Sequence of UniProt Q9H019 (Q9H019 whole entry, looked up): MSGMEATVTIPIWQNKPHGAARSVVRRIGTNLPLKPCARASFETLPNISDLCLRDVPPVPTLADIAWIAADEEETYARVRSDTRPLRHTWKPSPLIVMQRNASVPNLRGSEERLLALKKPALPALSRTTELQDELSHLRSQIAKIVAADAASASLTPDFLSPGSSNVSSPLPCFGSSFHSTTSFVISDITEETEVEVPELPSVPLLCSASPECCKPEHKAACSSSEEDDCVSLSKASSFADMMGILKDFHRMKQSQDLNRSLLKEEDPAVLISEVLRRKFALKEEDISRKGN
Sequence of UniProt Q5TFE4 (Q5TFE4 whole entry, looked up): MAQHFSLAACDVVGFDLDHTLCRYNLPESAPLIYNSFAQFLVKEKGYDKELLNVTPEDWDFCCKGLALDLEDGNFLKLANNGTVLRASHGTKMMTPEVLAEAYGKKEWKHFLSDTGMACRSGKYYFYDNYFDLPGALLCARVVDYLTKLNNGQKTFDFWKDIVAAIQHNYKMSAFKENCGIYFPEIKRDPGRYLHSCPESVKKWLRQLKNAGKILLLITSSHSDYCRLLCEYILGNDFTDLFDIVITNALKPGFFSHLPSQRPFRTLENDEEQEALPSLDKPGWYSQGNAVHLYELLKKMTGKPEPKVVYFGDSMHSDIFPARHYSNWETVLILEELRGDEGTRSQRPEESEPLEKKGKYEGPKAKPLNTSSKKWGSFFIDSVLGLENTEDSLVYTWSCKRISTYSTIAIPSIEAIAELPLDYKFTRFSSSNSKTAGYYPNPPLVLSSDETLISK
Sequence of UniProt O43181 (O43181 whole entry, looked up): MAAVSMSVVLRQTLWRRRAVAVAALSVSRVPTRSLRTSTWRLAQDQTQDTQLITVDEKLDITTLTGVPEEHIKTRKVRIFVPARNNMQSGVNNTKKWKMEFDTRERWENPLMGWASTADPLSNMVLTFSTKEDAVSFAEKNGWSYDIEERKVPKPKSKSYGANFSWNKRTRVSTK
Sequence of UniProt Q99747 (Q99747 whole entry, looked up): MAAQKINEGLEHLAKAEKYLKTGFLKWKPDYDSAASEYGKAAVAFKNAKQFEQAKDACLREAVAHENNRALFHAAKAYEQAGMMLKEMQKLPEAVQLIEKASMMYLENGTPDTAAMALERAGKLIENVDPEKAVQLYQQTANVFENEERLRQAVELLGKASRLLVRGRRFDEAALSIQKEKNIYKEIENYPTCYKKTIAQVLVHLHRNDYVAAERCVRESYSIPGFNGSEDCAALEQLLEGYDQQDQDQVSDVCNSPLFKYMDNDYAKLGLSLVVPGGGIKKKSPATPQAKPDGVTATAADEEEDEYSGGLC
Sequence of UniProt Q9UI09 (Q9UI09 whole entry, looked up): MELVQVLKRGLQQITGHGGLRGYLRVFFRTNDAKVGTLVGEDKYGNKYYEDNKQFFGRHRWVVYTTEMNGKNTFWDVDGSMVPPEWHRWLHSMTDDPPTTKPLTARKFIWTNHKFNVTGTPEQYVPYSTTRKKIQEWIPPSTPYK

Row | Target | log2 fold change (erlotinib) | log2 fold change [1] | log2 fold change [2] | log2 fold change [3] | log2 fold change [4] | log2 fold change [5] | log2 fold change [6] | log2 fold change [7] | log2 fold change [8] | log2 fold change [9]
1 | NOL7 (UniProt Q9UMY1) | -0.151 | -0.208 | -0.728 (active) | 0.005 | -0.179 | 0 | -0.071 | -0.058 | 0.045 | -0.189
2 | MMS19 isoform 8 (UniProt Q96T76) | -0.01 | 0.001 | 0.044 | -0.025 | 0.113 | 0.053 | 0.05 | 0.016 | -0.01 | -0.01
3 | NCK1 (UniProt P16333) | 0.045 | 0.206 | -0.066 | 0 | 0.179 | -0.019 | -0.084 | 0 | -0.135 | -0.081
4 | NR2C2 isoform 2 (UniProt P49116) | -0.001 | -0.067 | -0.011 | 0.006 | 0.019 | -0.039 | -0.003 | -0.091 | 0.074 | 0.007
5 | NUP98 (UniProt P52948) | 0.063 | 0.01 | -0.085 | -0.013 | -0.011 | 0.035 | -0.015 | -0.217 | -0.06 | -0.012
6 | MSH6 (UniProt P52701) | 0.286 | 0.224 | 0.096 | 0.002 | 0.167 | 0 | 0.102 | 0.137 | -0.095 | -0.143
7 | NEMP1 (UniProt O14524) | -0.003 | -0.011 | -0.027 | 0.023 | 0.049 | 0.016 | -0.056 | -0.162 | 0.068 | 0.048
8 | NT5DC1 (UniProt Q5TFE4) | 0.071 | 0.001 | 0.087 | -0.019 | 0.087 | -0.008 | 0.02 | 0.02 | 0.008 | 0.028
9 | MRPS18B (UniProt Q9Y676) | 0.026 | 0.101 | -0.051 | 0.124 | 0.03 | 0.034 | 0.027 | 0.119 | 0.079 | -0.119
10 | NFATC3 (UniProt Q12968) | 0.121 | 0.197 | 0.024 | 0 | 0.039 | -0.013 | -0.019 | -0.101 | -0.01 | -0.027
11 | ORC3 isoform 2 (UniProt Q9UBD5) | 0.134 | -0.068 | -0.024 | -0.021 | 0.214 | 0.042 | 0.013 | 0.072 | -0.013 | 0.07
12 | NAPG (UniProt Q99747) | 0.081 | 0.134 | 0.072 | -0.019 | 0.021 | 0.038 | -0.009 | 0.033 | -0.037 | -0.016
13 | NMNAT1 (UniProt Q9HAN9) | 0.033 | -0.145 | -0.302 | -0.111 | -0.032 | 0.03 | -0.102 | -0.008 | 0.157 | -0.046
14 | NSDHL (UniProt Q15738) | -0.007 | 0.107 | 0.047 | 0.021 | 0 | -0.149 | 0.065 | 0.059 | -0.039 | -0.005
15 | MRPS27 isoform 2 (UniProt Q92552) | -0.044 | -0.058 | 0.018 | 0.061 | 0.056 | 0.024 | 0.074 | 0.086 | -0.048 | -0.106
16 | NFATC2IP (UniProt Q8NCF5) | -0.051 | 0.131 | -0.034 | 0.014 | 0.018 | 0.085 | -0.029 | -0.014 | -0.117 | 0.061
17 | NEU1 (UniProt Q99519) | 0.001 | -0.05 | -0.027 | 0.101 | 0.003 | 0 | -0.018 | -0.011 | 0.012 | -0.047
18 | MTHFD1 (UniProt P11586) | 0.06 | 0.058 | 0.074 | -0.019 | 0.019 | -0.021 | 0.05 | 0.01 | 0.013 | 0.032
19 | NUCKS1 (UniProt Q9H1E3) | 0.045 | -0.098 | -0.002 | -0.029 | -0.052 | 0 | -0.089 | 0.033 | 0.067 | -0.002
20 | MRPS31 (UniProt Q92665) | 0.003 | 0.001 | -0.032 | 0.105 | -0.004 | 0.023 | 0.048 | 0.064 | 0.003 | -0.066
21 | MRPS17 (UniProt Q9Y2R5) | -0.034 | -0.019 | -0.125 | 0.142 | -0.062 | 0 | 0.042 | 0.088 | -0.014 | -0.126
22 | MTFR1L (UniProt Q9H019) | -0.002 | -0.013 | -0.202 | 0.064 | -0.001 | -0.03 | 0.077 | 0.13 | 0.036 | -0.027
23 | NELFB isoform 2 (UniProt Q8WX92) | 0.046 | 0.151 | 0 | -0.036 | 0.054 | 0.07 | -0.049 | 0.01 | -0.075 | -0.025
24 | NDUFS4 (UniProt O43181) | -0.001 | -0.031 | -0.004 | 0.07 | -0.093 | 0.077 | -0.104 | -0.081 | 0.082 | 0.111
25 | NFYC (UniProt Q13952) | 0.014 | 0.004 | 0.016 | -0.006 | 0.059 | 0.007 | 0.007 | 0.01 | -0.034 | -0.042
26 | NDUFA12 (UniProt Q9UI09) | -0.014 | 0.011 | 0.016 | 0.147 | 0.075 | 0.001 | 0.061 | -0.007 | 0.028 | -0.031
27 | OXA1L (UniProt Q15070) | -0.014 | 0.029 | -0.005 | 0.012 | 0.01 | 0.021 | 0.006 | -0.029 | 0.012 | 0.043
28 | NHLRC2 (UniProt Q8NBF2) | 0.035 | 0 | -0.059 | 0.057 | 0.065 | -0.074 | -0.114 | 0.042 | 0.051 | 0.001
29 | MRPS12 (UniProt O15235) | -0.013 | 0.008 | -0.13 | 0.095 | -0.052 | 0.018 | 0.099 | 0.165 | 0.025 | -0.063
30 | NOLC1 isoform 2 (UniProt Q14978) | 0.022 | 0.036 | -0.051 | -0.005 | -0.11 | 0.024 | -0.034 | -0.171 | -0.177 | 0
